Compound activity as filed in PubChem BioAssay.
HTT cytoprotect – Huntington cell model cytoprotection by ATP luminescence | PC12 HTT-Q103 induced, cytoprotection, ATP luminescence, 40 h | Potency, µM (top dose mostly 56.4 µM), for inactives: cytoprotection (ATP increase), actives largely listed as activators | actives 0.14% (n = 230,000); also: potency is read from the fitted curve at half-maximal effect; % of control where 0% means no effect; nearly all actives have a fitted effect of over 45% in size
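Huntington model: PC12 line, ecdysone-inducible HTTQ103 exon1–GFP, tebufenozide 100 nM. Test articles in a dose series. Endpoint luminescence from cellular ATP.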
ALDH1A1 inh – inhibitors of human aldehyde dehydrogenase 1A1. P00352. Purified ALDH1A1, NADH fluorescence, propionaldehyde substrate. Potency, µM (series often up to 75.3 µM), for the others: at the top dose activity, negative = inhibition, usual class: inhibitors. actives 7.3% (n = 220,000). AID 1030; active = well fitted inhibition curve with a large enough effect, not every such curve was filed as active; inconclusive = small, poorly fitted or top-dose-only effect, or another doubt; inactive = no such curve, though single readings can be large or run the other way;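 also: potency is read from the fitted curve at half-maximal effect; plate controls were no enzyme wells and a reference inhibitor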
CBFb-RUNX1 inh – inhibitors of human CBF-beta and RUNX1 interaction; Q01196+Q13951; AlphaScreen CBFb-His/RUNX1-biotin binding, biochemical; Potency, µM (top dose mostly 59.8 µM), without a hit: at the top dose activity, negative = inhibition, actives largely listed as inhibitors; 230,000 tested, under 10 active; AID 1477; also: % of control where 0% means no effect
Target sequence (Q01196 whole entry, looked up): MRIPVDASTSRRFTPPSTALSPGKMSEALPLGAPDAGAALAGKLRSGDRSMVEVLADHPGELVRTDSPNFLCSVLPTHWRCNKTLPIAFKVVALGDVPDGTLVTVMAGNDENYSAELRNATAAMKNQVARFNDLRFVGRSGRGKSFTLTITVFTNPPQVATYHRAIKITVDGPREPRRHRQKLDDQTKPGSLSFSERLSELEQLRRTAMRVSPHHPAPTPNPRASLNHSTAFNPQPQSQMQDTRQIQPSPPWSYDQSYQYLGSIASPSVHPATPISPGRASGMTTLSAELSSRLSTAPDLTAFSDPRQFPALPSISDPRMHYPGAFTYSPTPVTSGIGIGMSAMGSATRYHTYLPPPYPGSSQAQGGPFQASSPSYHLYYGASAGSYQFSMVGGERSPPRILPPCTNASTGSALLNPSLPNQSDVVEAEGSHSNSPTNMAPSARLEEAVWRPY
Target sequence (Q13951 whole entry, looked up): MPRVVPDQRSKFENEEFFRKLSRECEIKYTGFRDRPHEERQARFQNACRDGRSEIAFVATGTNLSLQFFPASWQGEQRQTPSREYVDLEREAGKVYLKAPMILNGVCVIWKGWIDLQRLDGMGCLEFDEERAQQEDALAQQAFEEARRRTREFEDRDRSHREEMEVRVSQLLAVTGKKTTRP
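Read-out: AlphaScreen. Format: His-CBF-beta with biotinylated RUNX1 (30 nM each) preincubated 20 min, compound 15 min, Ni-chelate plus streptavidin beads 90 min; room temperature throughout.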
HPGD block – inhibitors of human 15-hydroxyprostaglandin dehydrogenase (HPGD) | AID 894 | Potency, µM, for the others: at the top dose activity change, negative = inhibition, actives largely listed as inhibitors | actives 4.3% (n = 150,000) | purified HPGD, NADH fluorescence kinetic, PGE2 substrate | P15428; active = well fitted inhibition curve with a large enough effect, not every such curve was filed as active; inconclusive = small, poorly fitted or top-dose-only effect, or another doubt; inactive = no such curve, though single readings can be large or run the other way; also: potency is read from the fitted curve at half-maximal effect; % is scaled to controls: 0 for no effect and ±100 for the full control effect
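20 nM HPGD preincubated 15 min at room temperature with compound in 50 mM Tris-HCl pH 8, 0.01% Tween 20. Started with 1 mM NAD+ and 30 uM prostaglandin E2; NADH fluorescence (360/450 nm) read 5 times over 30-s intervals, last minus first.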
HTT aggregate – inhibitors of mutant huntingtin aggregate formation in PC12 cells; PC12 HttQ103-GFP aggregates, Acumen cytometry, 40 h; Potency, µM (doses to about 46.1 µM), for inactives: at the top dose activity change, negative = inhibition, usual class: inhibitors; actives 1.1% (n = 220,000); AID 1688; also: potency is read from the fitted curve at half-maximal effect; % is scaled to controls: 0 for no effect and ±100 for the full control effect; nearly all actives have a fitted effect of over 60% in size
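PC12/HTTQ103-GFP, ecdysone-inducible; teb 100 nM; cpd qHTS titration; GFP aggregates read on laser cytometer, Ex 488/Em 500-530 nm.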
PNC inhibitor – inhibitors of perinucleolar compartment assembly; PC3M PTB-GFP, PNC prevalence imaging, 16 h; active compounds read low; activity change (PNC), negative = inhibition, % at 10 µM; actives 3.1% (n = 140,000);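 active = readout at or below -70, meaning at least 70% loss of cells showing the perinucleolar compartment, a nuclear body marking cancer cells; inconclusive = readout between -30 and a set limit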;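 also: plate controls were DMSO wells for no effect and camptothecin positive control wells for full effect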
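PC3M cells stably expressing PTB-GFP, 750–1000 cells/well, treated 16 h at 37 °C with compound (23 nl of library stock), in duplicate. After paraformaldehyde fixation and Hoechst stain, imaged at 20x; PNC prevalence scored by image analysis.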
* hit, by the source's call; ? = inconclusive; / = no result given; ! = not confirmed by another sample; [ ] = remark or other dose. Rows were chosen to be rich in hits. Some 11% of all compounds tested hit in one or more screens of this group. Unless noted, calls follow the shape of the dose curve; as a rule, active = well fitted curve in the direction sought with a large enough effect; inconclusive = small, poorly fitted or top-dose-only effect, or another doubt; inactive = no such curve, though single readings can be large; an effect the other way counts as inactive or inconclusive.

SMILES | HTT cytoprotect | ALDH1A1 inh | CBFb-RUNX1 inh | HPGD block | HTT aggregate | PNC inhibitor
O=S(=O)(c1c(F)cccc1F)N1CCN(C(=S)NCc2ccc3c(c2)OCO3)CC1 | -73% | 4µM* | -7% | / | -13% | /
CC(/C=C1\SC(=S)N(NS(=O)(=O)c2ccc(C)cc2)C1=O)=C\c1ccccc1 | -5%[10 µM] | / | ? | / | 0%[9.22 µM] | /
NC(=O)C[n+]1cccc2ccccc21 | 14% | ? | 3% | ? | 3% | 17
CC1=NOC(=O)/C1=C\c1ccc(-c2cccc(Cl)c2)o1 | -93% | ? | -25% | 3.2µM* | ? | 56
Cc1nc(/C=C/c2ccccc2)[nH]c(=O)c1-c1ccccc1 | 0%[10 µM] | ? | 7% | -22% | 7% | 5
COc1cc([N+](=O)[O-])ccc1-c1ccc(C(=O)Nc2ccc(NC(C)=O)cc2)o1 | 32%[10 µM] | 0.89µM* | 12% | 28µM* | -3% | 58
CC1CCCC(C)N1C(=O)c1cccc2c1-c1ccccc1/C2=N/O (centres undefined) | 6%[1.9 µM] | 7% | 5% | -9% | 7.9µM* | -29
C=CC1=C2C=C(C3CC3)N(CCN3CCOCC3)C=C2C(=O)C(C)(OC(=O)c2ccco2)C1=O (centres undefined) | -11%[10 µM] | ? | -5%[13.1 µM] | -2% | / | /
N#CC1=C(C2CC2)CC(c2ccccc2)C(C#N)=C1N (centres undefined) | -22%[0.074 µM] | ? | -6% | -16% | 14% | 2
COc1ccc(CC(=O)c2c(O)cc(O)cc2O)cc1OC | 17% | -6% | -7% | 32µM* | -1%[9.22 µM] | 16
Cc1ccc(NC(=O)C(c2ccccc2)N(C)C)cc1Cl (centres undefined) | -11%[10 µM] | 1.4µM* | 11% | / | 14% | /
CCOC(=O)c1ccc(NC(=O)CSCCC(=O)O)cc1 | -2% | 32µM* | -1% | / | 10% | /
C=CCn1c(O)c(N=NC(=O)C(O)c2ccccc2)c2ccccc21 (centres undefined) | 12%[10 µM] | / | 7% | / | -16%[9.22 µM] | /
C=CCOC(=O)C1=C[C@@H](C2CCCCC2)C[C@@H](OCc2ccc(CO)cc2)O1 | 10%[10 µM] | 1µM* | 11% | / | -12%[9.22 µM] | /
CCCCCNC(=O)c1c[nH]c2ccc(S(=O)(=O)N3CCC4(CC3)OCCO4)cc2c1=O | / | -14% | 6% | ? | 6% | -113*
O=Nc1c(-c2c(O)[nH]c3ccccc23)[nH]c2ccccc12 | 1.3µM*! | -9% | ? | -21% | / | /
c1ccc2c(c1)OC(CCCN1CCCCC1)c1ccccc1S2 (centres undefined) | 11%[10 µM] | 4% | -1% | -8% | 4% | -100*
O=C(CCCOc1ccc(Cl)cc1Cl)NCC1CCCO1 (centres undefined) | 25%[1.9 µM] | ? | 10% | 11µM* | -11% | -9
COc1ccc(N(C)S(=O)(=O)c2cccc(C(=O)NC3CCC(C)CC3)c2)cc1 (centres undefined) | -20% | ? | 10% | / | -29% | /
Cc1cc(C=O)c(C)n1-c1ccc(N2CCCC2)c([N+](=O)[O-])c1 | -21% | 0.45µM* | ? | 14µM* | -23% | -20
CN(C(=O)CSCC(=O)O)C1CCCCC1 | 22%[10 µM] | 2µM* | 0% | -10% | -5% | ?
S=c1nc(-c2ccccc2)n(Cc2cccnc2)c2c1CCCC2 | 7%[10 µM] | / | 0% | / | -1%[9.22 µM] | /
COc1ccccc1OCc1ccc(C(=O)N2CCOCC2)o1 | / | 25µM* | 6% | -7% | -6% | 3
O=C(O)c1ccc2c(c1)C(=O)N([C@H](Cc1ccc(O)cc1)C(=O)O)C2=O | / | / | 9% | / | / | /
CC(=O)C1=C(O)C(=O)N(c2cccc(C(=O)O)c2)C1c1ccc(F)cc1 (centres undefined) | 25%[10 µM] | -4% | -2% | ? | -10% | -14
SMILES | HTT cytoprotect | ALDH1A1 inh | CBFb-RUNX1 inh | HPGD block | HTT aggregate | PNC inhibitor
CSc1nc(-c2ccc(C)cc2)nc(C(Cl)Cl)n1 | -97% | 14% | 5% | 2% | ? | -106*
CCCCC(=O)Nc1ccc(C(=O)N2CCCC(C(=O)OCC)C2)cc1 (centres undefined) | 10%[1.9 µM] | ? | -8% | 14µM* | -19% | 31
COc1ccc(-c2csc(NC(=S)NC(=O)/C=C/c3ccco3)n2)cc1Br | -51%[10 µM] | 6% | 4% | / | -18%[9.22 µM] | /
CC(=O)c1cc(C#N)c(SCc2ccccc2)nc1C | -20% | 18µM* | 18% | -20% | 21%[9.22 µM] | ?
CC(C)(C)NC(=O)Cc1ccc(S(=O)(=O)N2CCCC2)s1 | -3% | -9% | -9% | -5% | 7% | -8
CSc1ncnc2nc[nH]c12 | -21% | / | / | / | / | /
Cc1ccc(C(=O)OCC(=O)NCc2cccs2)c(C)c1 | -27% | 8% | 4% | / | 6% | /
CCS(=O)(=O)C1=NN2C(=N)/C(=C\c3ccc(SCc4ccco4)o3)C(=O)N=C2S1 | -33% | 1.8µM* | 6% | / | 21%[9.22 µM] | /
CCN(CC)CCCC(C)NC(=O)c1ccc(Cc2nc3ccccc3[nH]2)cc1 (centres undefined) | / | -1% | / | -1% | / | /
Cc1ccc(-c2cc(=O)c3ccccc3[nH]2)cc1 | / | -6%[120 µM] | -17%[136 µM] | ? | 8% | 27
CC(C)(O)C#Cc1ccc(CN2CCCC(CO)(Cc3cccc(Cl)c3)C2)cc1 (centres undefined) | -6%[10 µM] | 5% | 6% | / | 3%[9.22 µM] | /
Cn1c(=O)c2c(nc(CN3CCC(C(N)=O)CC3)n2CCc2ccccc2)n(C)c1=O | -13% | 4.5µM* | 6% | -5% | ? | 26
O=C(O)c1ccc(-c2ccc3cc(C45CC6CC(CC(C6)C4)C5)c(O)cc3c2)cc1 | / | / | -21% | / | / | /
NC(=O)NOC[C@@H]1NC(=O)NC1=O | -10%[10 µM] | -4%[13.5 µM] | / | 1% | / | /
O=C(Cc1ccc(S(=O)(=O)N2CCCCC2)s1)Nc1ccc(F)c(F)c1 | / | ? | 7% | -11% | 4% | -86*
